Experimental data reported in PubChem BioAssay (NCATS).
“And” between values parts separate entries of the source, which are not always exact repeats. Equal values may be shown once. Values without a mark were called inactive. Records with an inconclusive call do not appear. A call without a number means that no potency is given here. The source made the active and inactive calls. Unless noted, calls follow the shape of the dose curve; as a rule, active = well fitted curve in the direction sought with a large enough effect; inconclusive = small, poorly fitted or top-dose-only effect, or another doubt; inactive = no such curve, though single readings can be large; an effect the other way counts as inactive or inconclusive.

Experiments:
[1] = qHTS assay for measurement of the activity of small molecule inhibitors on Zika virus induced Caspase-3 activity in human iPSC derived neural progenitor cells (hNPCs) (AID 1224857); also: nearly all actives have a fitted effect of over 65% in size
Procedure, shortened: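 Cells were plated at 350 per well and grown 16 to 20 hours. Compound pretreatment lasted one hour, after which ZIKV (2 FFU/cell) was added for 6 hours. Percent inhibition was normalized between uninfected and infected controls.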

[2] = qHTS assay for measurement of the activity of small molecule inhibitors on Zika virus induced Caspase-3 activity in human astrocytoma cells (AID 1224859)
Procedure, shortened: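 Percent inhibition of virus-induced caspase-3/7 signal is calculated against uninfected and ZIKV-infected control cells. Cells are SNB-19, infected at 2 FFU/cell for 6 h after 1 h compound exposure.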

[3] = P-glycoprotein substrates identified in KB-8-5-11 adenocarcinoma cell line, qHTS therapeutic library screen (AID 1346987); also: nearly all actives have a fitted effect of over 65% in size; also: potency is read from the fitted curve at half-maximal effect
Procedure, shortened: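 KB-8-5-11, a colchicine-selected P-gp-overexpressing KB-3-1 subline, was grown without colchicine for the assay. Cells were seeded at 500 cells/well, dosed in concentration-response and incubated 72 h at 37 degree C, 5% CO2. Viability was read by CellTiter-Glo luminescence.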

[4] = NS1 protein of Zika virus - qHTS assay to identify small molecule inhibitors in human HEK 293 cells (AID 1347053); also: series mostly up to about 46 µM; nearly all actives have a fitted effect of over 55% in size
Procedure, shortened: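 HEK 293; 20 h pre-culture, 37 C/5% CO2; cpd 1 h pre-infection; ZIKV MR766, MOI = 0.5, 24 h, 37 C; TR-FRET NS1 readout (two anti-NS1 Abs); norm. to no-virus vs infected.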

[5] = qHTS of pediatric cancer cell lines to identify multiple opportunities for drug repurposing: Primary screen for DAOY cells (AID 1347090); also: nearly all actives have a fitted effect of over 55% in size; also: potency is read from the fitted curve at half-maximal effect
Procedure, shortened: (§1)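 Viability measured as metabolically active cells via CellTiter-Glo luminescence following 48 hours of compound exposure, 11-point dilutions in confirmatory testing. 500-1,000 cells/well plated 5 hours before dosing; controls were DMSO and 2.3 µM bortezomib.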

[6] = qHTS of pediatric cancer cell lines to identify multiple opportunities for drug repurposing: Primary screen for SJ-GBM2 cells (AID 1347091); also: potency is read from the fitted curve at half-maximal effect
Procedure, shortened: as §1

[7] = qHTS of pediatric cancer cell lines to identify multiple opportunities for drug repurposing: Primary screen for A673 cells (AID 1347092); also: nearly all actives have a fitted effect of over 45% in size; also: potency is read from the fitted curve at half-maximal effect
Procedure, shortened: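 Cell viability of A673 measured by CellTiter-Glo ATP luminescence after 48 hours compound exposure. Dilution series spanned 0.78 nM to 46 µM (MIPE, 11-point) or 0.59 nM to 46 µM (NPC, 8-point); bortezomib 2.3 uM positive control.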

[8] = qHTS of pediatric cancer cell lines to identify multiple opportunities for drug repurposing: Primary screen for BT-37 cells (AID 1347094); also: potency is read from the fitted curve at half-maximal effect
Procedure, shortened: (§2)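 Viability was measured as metabolically active cells after 48 hours of treatment, read by CellTiter-Glo luminescence. Compounds were tested at multiple final concentrations, giving concentration-response curves.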

[9] = qHTS of pediatric cancer cell lines to identify multiple opportunities for drug repurposing: Primary screen for NB-EBc1 cells (AID 1347095); also: potency is read from the fitted curve at half-maximal effect
Procedure, shortened: as §2

[10] = qHTS of pediatric cancer cell lines to identify multiple opportunities for drug repurposing: Primary screen for U-2 OS cells (AID 1347096); also: nearly all actives have a fitted effect of over 50% in size; also: potency is read from the fitted curve at half-maximal effect
Procedure, shortened: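 Viability after 48 h compound treatment at 37C, 500-1,000 cells/well, read as ATP luminescence with CellTiter-Glo. Primary screens used 11-point (MIPE, 0.78 nM-46 µM) or 8-point (NPC, 0.59 nM-46 µM) final concentrations; follow-up screens used 11-point dilutions.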

[11] = qHTS of pediatric cancer cell lines to identify multiple opportunities for drug repurposing: Primary screen for TC32 cells (AID 1347089); also: nearly all actives have a fitted effect of over 60% in size; also: potency is read from the fitted curve at half-maximal effect
Procedure, shortened: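 Luminescent ATP read-out (CellTiter-Glo) of metabolically active TC32 cells after 48 h exposure. Concentration-response curves came from 11-point (MIPE, 0.78 nM–46 µM) or 8-point (NPC, 0.59 nM–46 µM) primary titrations; follow-up used 11 points.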

[12] = qHTS of pediatric cancer cell lines to identify multiple opportunities for drug repurposing: Primary screen for SK-N-MC cells (AID 1347093); also: potency is read from the fitted curve at half-maximal effect
Procedure, shortened: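 Metabolically active cells were quantified by ATP-dependent luminescence (CellTiter-Glo, 15 min at room temperature) following 48 h treatment. Cells had been plated at 500-1,000 per well and settled for 5 h beforehand.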

[13] = qHTS of pediatric cancer cell lines to identify multiple opportunities for drug repurposing: Primary screen for Saos-2 cells (AID 1347097); also: nearly all actives have a fitted effect of over 40% in size; also: potency is read from the fitted curve at half-maximal effect
Procedure, shortened: as §2

[14] = Natriuretic polypeptide receptor (hNpr1) antagonism - Pilot counterscreen GloSensor control cell line (AID 1347045; calls by dose curve; also: potency is read from the fitted curve at half-maximal effect)
Procedure, shortened: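 HEK293 cGMP GloSensor cells preloaded 2 h with 2% GloSensor reagent, then compound 30 min before baseline luminescence read. Stimulated with 50 uM sodium nitroprusside, 20 min at room temperature, then read again; counterscreen for Npr1 antagonism.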

[15] = target: Atrial natriuretic peptide receptor 1 (Homo sapiens) (UniProt P16066); experiment: Natriuretic polypeptide receptor (hNpr1) antagonism - Pilot screen (AID 1347049; calls by dose curve;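 also: agonist-evoked cGMP luminescence read 20 min after hNppA addition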; also: potency is read from the fitted curve at half-maximal effect)
Sequence of Atrial natriuretic peptide receptor 1 (Homo sapiens) (P16066 whole entry, looked up): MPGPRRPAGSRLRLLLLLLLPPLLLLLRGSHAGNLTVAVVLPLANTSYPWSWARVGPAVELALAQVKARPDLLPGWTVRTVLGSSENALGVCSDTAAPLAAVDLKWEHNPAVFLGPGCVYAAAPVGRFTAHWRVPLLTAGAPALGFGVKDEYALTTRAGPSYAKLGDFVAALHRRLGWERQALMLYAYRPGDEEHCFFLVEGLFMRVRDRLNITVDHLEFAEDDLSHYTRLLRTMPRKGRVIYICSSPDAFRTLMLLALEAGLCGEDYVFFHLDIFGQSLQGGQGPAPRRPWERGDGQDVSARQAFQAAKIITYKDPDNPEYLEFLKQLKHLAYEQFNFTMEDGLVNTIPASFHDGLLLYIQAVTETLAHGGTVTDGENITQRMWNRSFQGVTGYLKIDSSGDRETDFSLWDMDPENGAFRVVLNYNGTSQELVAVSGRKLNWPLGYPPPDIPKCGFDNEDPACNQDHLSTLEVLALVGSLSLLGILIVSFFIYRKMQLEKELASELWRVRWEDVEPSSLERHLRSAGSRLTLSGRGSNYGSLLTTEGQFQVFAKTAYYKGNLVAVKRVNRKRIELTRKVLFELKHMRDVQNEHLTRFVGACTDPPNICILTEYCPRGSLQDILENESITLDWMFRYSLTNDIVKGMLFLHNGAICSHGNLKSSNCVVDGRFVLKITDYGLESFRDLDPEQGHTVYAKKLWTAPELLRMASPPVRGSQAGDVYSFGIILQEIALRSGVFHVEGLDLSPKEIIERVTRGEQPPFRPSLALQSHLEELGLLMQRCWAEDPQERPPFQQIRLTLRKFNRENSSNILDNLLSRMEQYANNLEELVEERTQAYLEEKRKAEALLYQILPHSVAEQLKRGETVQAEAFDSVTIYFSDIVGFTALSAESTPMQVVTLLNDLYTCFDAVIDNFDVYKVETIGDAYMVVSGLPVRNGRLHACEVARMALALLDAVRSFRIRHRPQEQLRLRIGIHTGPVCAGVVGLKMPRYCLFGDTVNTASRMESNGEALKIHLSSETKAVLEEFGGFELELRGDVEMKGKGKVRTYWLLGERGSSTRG
Procedure, shortened: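 HEK293 cells expressing hNpr1 and GloSensor cGMP luciferase, 1500/well, loaded with 2% GloSensor reagent 2 h, compound 30 min at room temperature; luminescence read before and 20 min after 0.1 nM hNppA stimulation.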

[16] = target: T1, Tyrosine-protein phosphatase non-receptor type substrate 1 (Homo sapiens) + Leukocyte surface antigen CD47 (Homo sapiens) (UniProt P78324+Q08722); experiment: CD47-SIRPalpha protein protein interaction - LANCE assay qHTS validation (AID 1347057; active = well fitted curve in the direction sought with a large enough effect in the signal ratio, with a control signal flat, not every such curve was filed as active; the % refers to the signal ratio; also: series mostly up to about 38 µM)
T1 sequence (P78324 whole entry, looked up): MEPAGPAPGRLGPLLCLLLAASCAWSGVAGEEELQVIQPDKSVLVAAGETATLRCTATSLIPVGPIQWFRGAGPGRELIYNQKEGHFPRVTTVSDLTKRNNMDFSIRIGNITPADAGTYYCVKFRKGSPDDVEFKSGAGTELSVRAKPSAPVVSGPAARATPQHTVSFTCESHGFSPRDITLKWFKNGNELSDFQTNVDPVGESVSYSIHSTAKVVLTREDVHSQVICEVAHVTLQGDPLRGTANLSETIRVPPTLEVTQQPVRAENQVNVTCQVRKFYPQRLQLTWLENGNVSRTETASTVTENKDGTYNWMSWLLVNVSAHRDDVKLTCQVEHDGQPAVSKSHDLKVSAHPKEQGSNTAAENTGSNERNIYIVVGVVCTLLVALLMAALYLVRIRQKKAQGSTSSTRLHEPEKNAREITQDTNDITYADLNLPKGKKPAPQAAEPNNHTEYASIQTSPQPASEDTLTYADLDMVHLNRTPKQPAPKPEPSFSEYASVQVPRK
T1 sequence (Q08722 whole entry, looked up): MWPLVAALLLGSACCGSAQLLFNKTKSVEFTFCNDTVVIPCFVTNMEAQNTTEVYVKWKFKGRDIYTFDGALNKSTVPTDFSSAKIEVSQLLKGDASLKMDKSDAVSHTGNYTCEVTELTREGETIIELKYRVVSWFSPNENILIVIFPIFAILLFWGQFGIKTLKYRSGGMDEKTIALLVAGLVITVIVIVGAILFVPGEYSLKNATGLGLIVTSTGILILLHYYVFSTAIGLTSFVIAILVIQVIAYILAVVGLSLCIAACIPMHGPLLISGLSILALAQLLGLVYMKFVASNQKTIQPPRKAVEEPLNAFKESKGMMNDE
Procedure, shortened: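 First, His-tagged CD47 and Eu-labelled anti-His antibody met the compound for 30 min; next, site-specifically biotinylated SIRPalpha was added for 30 min; finally streptavidin-APC was added before reading the TR-FRET ratio.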

[17] = target: T1, Tyrosine-protein phosphatase non-receptor type substrate 1 (Homo sapiens) + Leukocyte surface antigen CD47 (Homo sapiens); experiment: CD47-SIRPalpha protein protein interaction - Alpha assay qHTS validation (AID 1347059);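 also: bead proximity luminescence from CD47 binding SIRPalpha after compound preincubation with SIRPalpha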
Procedure, shortened: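 Biotinylated Avi-tagged SIRPalpha (25 nM) preincubated 30 min with compound, then His-tagged CD47 (12.5 nM) added 30 min; AlphaScreen with Ni-NTA acceptor and streptavidin donor beads. PBS pH 7.4, 0.05% IGEPAL, room temperature; 7-point titrations.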

[18] = target: Atrial natriuretic peptide receptor 2 (Homo sapiens) (UniProt P20594); experiment: Natriuretic polypeptide receptor (hNpr2) antagonism - Pilot subtype selectivity assay (AID 1347050; calls by dose curve)
Sequence of Atrial natriuretic peptide receptor 2 (Homo sapiens) (P20594 whole entry, looked up): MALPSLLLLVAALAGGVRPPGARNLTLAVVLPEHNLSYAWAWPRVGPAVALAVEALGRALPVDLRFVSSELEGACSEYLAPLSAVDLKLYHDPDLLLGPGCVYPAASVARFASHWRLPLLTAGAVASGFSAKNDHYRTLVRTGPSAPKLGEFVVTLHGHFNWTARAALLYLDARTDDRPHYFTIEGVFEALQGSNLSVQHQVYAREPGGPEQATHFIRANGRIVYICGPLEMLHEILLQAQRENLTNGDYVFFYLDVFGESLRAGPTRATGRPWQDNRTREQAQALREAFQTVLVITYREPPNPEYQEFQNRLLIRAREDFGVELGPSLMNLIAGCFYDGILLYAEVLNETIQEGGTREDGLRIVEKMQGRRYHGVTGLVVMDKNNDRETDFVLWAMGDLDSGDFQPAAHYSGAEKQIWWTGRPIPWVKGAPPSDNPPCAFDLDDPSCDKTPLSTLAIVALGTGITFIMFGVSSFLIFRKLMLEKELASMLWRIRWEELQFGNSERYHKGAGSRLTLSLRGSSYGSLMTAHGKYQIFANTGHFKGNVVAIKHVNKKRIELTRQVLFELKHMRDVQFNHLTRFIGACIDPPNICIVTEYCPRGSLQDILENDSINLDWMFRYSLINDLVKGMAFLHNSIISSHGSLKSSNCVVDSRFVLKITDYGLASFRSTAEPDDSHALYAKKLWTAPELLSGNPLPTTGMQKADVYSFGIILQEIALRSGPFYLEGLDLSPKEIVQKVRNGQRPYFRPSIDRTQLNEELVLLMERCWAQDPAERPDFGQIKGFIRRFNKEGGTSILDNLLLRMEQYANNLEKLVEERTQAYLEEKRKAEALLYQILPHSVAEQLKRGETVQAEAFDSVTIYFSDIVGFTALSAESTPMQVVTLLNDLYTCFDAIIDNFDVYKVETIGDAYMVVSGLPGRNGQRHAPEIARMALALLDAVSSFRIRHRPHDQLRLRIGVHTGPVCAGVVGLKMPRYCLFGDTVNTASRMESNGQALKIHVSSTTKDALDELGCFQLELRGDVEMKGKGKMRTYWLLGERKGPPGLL
Procedure, shortened: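 HEK293 cells expressing hNpr2 and a GloSensor cGMP luciferase sensor, 1500/well, preloaded 2 h with 2% GloSensor reagent, compound 30 min, then 1 nM hNppC for 20 min. Antagonism from luminescence after versus baseline pre-read; LOPAC in 1:5 titrations.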

| Structure (SMILES) | Potency [1] | outcome [2] | Potency [3] | Potency [4] | Potency [5] | Potency [6] | Potency [7] | Potency [8] | Potency [9] | Potency [10] | Potency [11] | Potency [12] | Potency [13] | Potency [14] | Potency [15] | outcome [16] | Potency [17] | Potency [18] |
| --- | --- | --- | --- | --- | --- | --- | --- | --- | --- | --- | --- | --- | --- | --- | --- | --- | --- | --- |
| Nc1ccc(O)cc1 | inactive | inactive | inactive | inactive | inactive | inactive | inactive | inactive | inactive | inactive |  |  |  |  |  |  |  |  |
| CN1C(=O)CC(C)(c2ccccc2)C1=O (stereo not given) | inactive | inactive | inactive | inactive | inactive | inactive | inactive | inactive | inactive | inactive | inactive |  |  |  |  |  |  |  |
| CCN1CCN(C(=O)N[C@@H](C(=O)N[C@@H]2C(=O)N3[C@@H]2SC(C)(C)[C@H]3C(=O)O)c2ccccc2)C(=O)C1=O | inactive | inactive | inactive | inactive | inactive | inactive | inactive |  | inactive | inactive | inactive | inactive | inactive |  |  |  |  |  |
| O=C(Nc1ccc(Cl)cc1)Nc1ccc(Cl)c(Cl)c1 | inactive | inactive | 6.51 µM (active) | inactive |  | 11.9 µM (active) |  |  | 23.7 µM (active) |  |  | 18.8 µM (active) |  |  |  |  |  |  |
| O=C(CO)[C@@H](O)[C@H](O)[C@@H](O)CO | inactive | inactive | inactive | inactive | inactive | inactive | inactive |  | inactive |  |  | inactive | inactive |  |  |  |  |  |
| CCOc1ccc(NS(=O)(=O)c2ccc(N)cc2)nn1 | inactive | inactive | inactive | inactive | inactive | inactive | inactive | inactive | inactive |  | inactive |  | inactive |  |  |  |  |  |
| C[C@@]12CCC[C@H]1[C@@H]1CC[C@H]3C[C@@H](O)CC[C@]3(C)[C@H]1CC2 | inactive | inactive | inactive | inactive | inactive | inactive |  | inactive | inactive |  | inactive | inactive |  |  |  |  |  |  |
| CC(=O)OC/C=C(C)/C=C/C=C(C)/C=C/C1=C(C)CCCC1(C)C | inactive | inactive | inactive | inactive | inactive | inactive |  | inactive | inactive | inactive | inactive |  |  |  |  |  |  |  |
| Cc1ccccc1C(=O)N1CC/C(=N\OS(=O)(=O)O)c2ccc(Cl)cc21 | inactive | inactive | inactive | inactive | inactive | inactive | inactive | inactive | inactive | inactive |  |  | inactive |  |  |  |  |  |
| CO[C@@H]1[C@@H](O[C@@H]2O[C@H](C)[C@@H](O[C@H]3C[C@@](C)(O)[C@@H](O)[C@H](C)O3)[C@H](N(C)C)[C@H]2O)[C@@H](CC=O)C[C@@H](C)[C@@H](O[C@@H]2CC[C@H](N(C)C)[C@@H](C)O2)/C=C/C=C/C[C@@H](C)OC(=O)C[C@H]1OC(C)=O | inactive | inactive | inactive | inactive | inactive | inactive |  | inactive | inactive | inactive | inactive |  | inactive |  |  |  |  |  |
| Nc1cccc2c(N)cccc12 | inactive | inactive | inactive | inactive | inactive | inactive | 24.3 µM (active) |  |  | inactive |  | 24.3 µM (active) | 27.3 µM (active) |  |  |  |  |  |
| CCCCC/C=C\C/C=C\CCCCCCCC(=O)NC(C)c1ccccc1 (stereo not given) | inactive | inactive | inactive | inactive | inactive | inactive |  |  | inactive |  | inactive | 18.8 µM (active) |  |  |  |  |  |  |
| CC(C)C(C)(C)C(C)(C)C(C)(C)S | inactive | inactive | inactive | inactive | inactive | inactive | inactive | inactive |  | inactive | inactive |  | inactive |  |  |  |  |  |
| O=C(Nc1ccc(S(=O)(=O)N2CCOCC2)cc1)c1cc(Cl)ccc1NS(=O)(=O)c1ccc(Cl)s1 | inactive | inactive | inactive | inactive | inactive |  | inactive | inactive |  | inactive | inactive | 18.8 µM (active) |  |  |  |  |  |  |
| OCc1c[nH]c2ccccc12 | inactive | inactive | inactive | inactive | inactive |  |  | inactive |  |  | inactive | 21.7 µM (active) |  |  |  |  |  |  |
| CC(=O)OCC[N+](C)(C)C | inactive | inactive | inactive | inactive | inactive | inactive | inactive | inactive | inactive | inactive | inactive |  | inactive |  |  |  |  |  |
| O=C(c1ccccc1)c1ccccc1 | inactive | inactive | inactive | inactive | inactive | inactive | inactive | inactive | inactive |  | inactive |  | inactive |  |  |  |  |  |
| CC(C)N(CCC(=O)c1ccc2ccccc2c1)Cc1ccccc1 | inactive | inactive |  |  |  |  |  |  |  |  |  |  |  | 13.1 µM (active) | 13.5 µM (active) | inactive | inactive |  |
| CC(CC(C#N)(c1ccccc1)C(C)C)N(C)C (stereo not given) | inactive | inactive |  | inactive | inactive | inactive | inactive | inactive | inactive | inactive | inactive | inactive |  |  |  |  |  |  |
| COc1cccc2c1[C@@H]1CN(CCCCn3c(=O)[nH]c4c(sc5ncc(-c6ccccc6)nc54)c3=O)C[C@@H]1CO2 | inactive | inactive |  | inactive |  |  |  |  |  |  |  |  |  | inactive | inactive | inactive | inactive | inactive |
| O=[N+]([O-])c1ccc(-c2nc(-c3ccc(F)cc3)c(-c3ccncc3)[nH]2)cc1 | inactive | inactive |  | inactive |  |  |  |  |  |  |  |  |  |  | inactive | inactive |  | inactive |
| OC1(c2ccc(Cl)c(C(F)(F)F)c2)CCN(CCCC(c2ccc(F)cc2)c2ccc(F)cc2)CC1 | inactive | inactive | 23.1 µM (active) and 20.6 µM (active) |  |  |  | 10.6 µM (active) | 11 µM (active) |  | 21.1 µM (active) | 16.7 µM (active) |  | 11.9 µM (active) |  |  |  |  |  |
| Nc1c2ccccc2nc2ccccc12 | inactive | inactive | 13 µM (active) |  | 21.1 µM (active) |  | 6.68 µM (active) | 8.71 µM (active) |  |  |  | 11.9 µM (active) |  |  |  |  |  |  |
